{"source": "PubChem BioAssay AID1159580", "about": "(chemical genetic matrix, 2015)", "assay": "chemical genetic growth profiling, strain panel (AID 1159580);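 further: tested at 20 µM; growth read once vehicle control cultures reached saturation at 30 °C; 1 = growth at the plate median or of vehicle wells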", "conditions": "S. cerevisiae deletion strains, growth OD", "key": {"[1]": {"conditions": "locus YAL040C, strain CLN3, stronger effect = lower value"}, "[2]": {"conditions": "locus YDR363W, strain ESC2, stronger effect = lower value"}, "[3]": {"conditions": "locus YER002W, strain NOP16, stronger effect = lower value"}, "[4]": {"conditions": "locus YMR263W, strain SAP30, stronger effect = lower value"}, "[5]": {"conditions": "locus YNL153C, strain GIM3, stronger effect = lower value"}, "[6]": {"conditions": "locus YNL175C, strain NOP13, stronger effect = lower value"}, "[7]": {"conditions": "locus YNL197C, strain WHI3, stronger effect = lower value"}, "[8]": {"conditions": "locus YNL224C, strain SQS1, stronger effect = lower value"}, "[9]": {"conditions": "locus YOR083W, strain WHI5 (second series), stronger effect = lower value"}, "[10]": {"conditions": "locus YPL241C, strain CIN2, stronger effect = lower value"}}, "note": "Among all 5,500 compounds or so, about 2,000 (36%) were called active. Not shown: some 18% with an inconclusive outcome. The list shows a part of the results. Unmarked numbers belong to inactive results. No stated cut-off is given here; in the data, active means normalized growth mostly below about 0.91 (no sharp cut-off); inconclusive means no clear call, values can overlap the other calls; inactive means mostly above about 0.92."}
{"smiles": "CC(C)[C@@]1(NC(=O)[C@@H]2C=C3c4cccc5[nH]cc(c45)C[C@H]3N(C)C2)O[C@@]2(O)[C@@H]3CCCN3C(=O)[C@H](Cc3ccccc3)N2C1=O", "values": [{"measurement": "normalized growth", "setting": "[1]", "result": 0.989}, {"measurement": "normalized growth", "setting": "locus YCL061C, strain MRC1 (second series), stronger effect = lower value", "result": 0.996}, {"measurement": "normalized growth", "setting": "[2]", "result": 0.993}, {"measurement": "normalized growth", "setting": "[3]", "result": 0.998}, {"measurement": "normalized growth", "setting": "[4]", "result": 0.999}, {"measurement": "normalized growth", "setting": "locus YMR307W, strain GAS1, stronger effect = lower value", "result": 0.982}, {"measurement": "normalized growth", "setting": "[5]", "result": 0.99}, {"measurement": "normalized growth", "setting": "[6]", "result": 1.01}, {"measurement": "normalized growth", "setting": "[7]", "result": 1}, {"measurement": "normalized growth", "setting": "[8]", "result": 0.972}, {"measurement": "normalized growth", "setting": "[9]", "result": 1.04}, {"measurement": "normalized growth", "setting": "locus YPL055C, strain LGE1, stronger effect = lower value", "result": 0.99}, {"measurement": "normalized growth", "setting": "[10]", "result": 0.998}]}
{"smiles": "CC(C)C[C@H]1C(=O)N2CCC[C@H]2[C@]2(O)O[C@](NC(=O)[C@@H]3C=C4c5cccc6[nH]c(Br)c(c56)C[C@H]4N(C)C3)(C(C)C)C(=O)N12", "values": [{"measurement": "normalized growth", "setting": "[1]", "result": "0.741 (active)"}, {"measurement": "normalized growth", "setting": "locus YDR150W, strain NUM1, stronger effect = lower value", "result": 0.996}, {"measurement": "normalized growth", "setting": "[2]", "result": 1.02}, {"measurement": "normalized growth", "setting": "[3]", "result": 1.03}, {"measurement": "normalized growth", "setting": "[4]", "result": 1.01}, {"measurement": "normalized growth", "setting": "locus YNL128W, strain TEP1, stronger effect = lower value", "result": 1.03}, {"measurement": "normalized growth", "setting": "[5]", "result": 0.974}, {"measurement": "normalized growth", "setting": "[6]", "result": 1.04}, {"measurement": "normalized growth", "setting": "[7]", "result": 1.01}, {"measurement": "normalized growth", "setting": "[8]", "result": 1.01}, {"measurement": "normalized growth", "setting": "[9]", "result": 1.03}, {"measurement": "normalized growth", "setting": "[10]", "result": 0.989}]}
